Laboratory results published in PubChem BioAssay AID602376 (Johns Hopkins Ion Channel Center, 2012).
Measured potencies and affinities stand elsewhere. Inconclusive results are not listed. A number with no mark means an inactive call.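 How the source made its calls: active means raises choline transporter activity at one or more tested doses and gives a fitted dose-response curve; inconclusive means no clear call, values can overlap the other calls; inactive means no choline transporter activation at any dose, or no curve.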

The compounds below were run against High affinity choline transporter 1 (Homo sapiens) (UniProt Q9GZV3) (assay: human choline transporter potentiators, potency – cell-based, 10-point CRC, membrane potential dye, dose response (AID 602376)). Details: HEK293-CHT, choline-induced membrane potential dye, cells express CHT LV-AA mutant; series mostly up to 67 µM; percent activation: at the top concentration.
Sequence of High affinity choline transporter 1 (Homo sapiens) (Q9GZV3 whole entry, looked up): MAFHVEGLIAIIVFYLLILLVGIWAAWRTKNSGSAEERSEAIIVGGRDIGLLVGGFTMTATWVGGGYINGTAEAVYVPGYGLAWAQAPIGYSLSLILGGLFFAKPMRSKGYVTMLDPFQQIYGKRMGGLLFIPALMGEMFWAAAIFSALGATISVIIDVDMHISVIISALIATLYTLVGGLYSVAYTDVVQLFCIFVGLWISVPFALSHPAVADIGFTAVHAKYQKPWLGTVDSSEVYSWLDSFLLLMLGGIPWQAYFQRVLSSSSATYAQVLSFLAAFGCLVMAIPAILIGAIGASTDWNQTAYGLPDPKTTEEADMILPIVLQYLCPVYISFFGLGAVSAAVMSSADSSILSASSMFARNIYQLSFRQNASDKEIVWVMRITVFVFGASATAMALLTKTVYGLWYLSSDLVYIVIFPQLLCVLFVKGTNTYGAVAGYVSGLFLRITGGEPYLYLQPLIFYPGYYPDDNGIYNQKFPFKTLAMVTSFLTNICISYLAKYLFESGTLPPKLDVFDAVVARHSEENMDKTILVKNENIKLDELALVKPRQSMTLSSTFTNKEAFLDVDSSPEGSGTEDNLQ

| SMILES | percent activation [%] |
| --- | --- |
| CCCOC(=O)c1ccc(-[n+]2c(-c3ccccc3)cc(-c3ccccc3)cc2-c2ccccc2)cc1 | 105 |
| CCCCCn1c(=O)c(C(=O)NCc2ccncc2)c(O)c2ccccc21 | 78.3 |
| COc1ccc(C2NCc3ccc4c(c3-n3cccc32)OCO4)cc1O (stereo not drawn) | 112 |
